Experimental findings from PubChem BioAssay are described below.

“And” between values parts separate entries of the source, which are not always exact repeats. Identical values can stand only once. More than one record can exist for a structure, and the calls need not agree. The source made the active and inactive calls.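 How the source made its calls, unless noted: active means thallium flux through the channel raised or lowered by more than 3 SD from vehicle-only wells, actives on both sides; inactive means the rest.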

Test [1] can be described thus: polyglutamine-triggered caspase-3 activation inhibitors, cell-based (AID 1583). To be noted: polyglutamine-induced caspase-3 activation, cell assay; stronger effect = higher value;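 tested at 10 µM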.
Test [2] in a line: suppressors of polyQ aggregation in yeast, 75Q-TubU reporter (AID 1593). The note with it: Yeast 75Q polyglutamine aggregation reporter.
The nature of test [3]: inhibitors of mitochondrial cytochrome c release, biochemical, purified mitochondria (AID 1603).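 Further: mouse liver mitochondria challenged with calcium chloride; signal normalized to the plate average as 100%.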 The note with it: stronger effect = lower value.
Test [4] is described as follows: inhibitors of polyQ protein aggregation (AID 1604). To be noted: polyglutamine-induced protein aggregation inhibition assay; stronger effect = higher value; tested at 2.5 µM.
A short description of test [5]: enhancers of glutamate uptake in motor neurons, MN-1 cell line (AID 1612).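 Further: tested at 1 µM final; 0% = mean of DMSO vehicle wells on each plate; positive means more glutamate uptake than control and negative means less.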 The note with it: MN-1 motor neuron cells, stronger effect = higher value.
Test [6] in a line: Cy5 fluorescence interference with SSB-bound oligo, artefact control for HCV NS3 helicase inhibitor project, biochemical, NIH Clinical Collection, E. coli SSB (AID 743268; call rule not given here).
Test [7] concerns Hepatitis C virus NS3 helicase. The test can be described thus: HCV NS3 helicase inhibitors, primary screen, biochemical, fluorescence polarization, NIH Clinical Collection (AID 743270; call rule not given here). To be noted: NS3 helicase binding to Cy5-dT15 DNA, stronger effect = higher value, concentration not given here. A general note: Polarisation of emitted light reports the rotation of a fluorescent probe.
The target of test [8] is Single-stranded DNA-binding protein (Escherichia coli (strain K12)) (UniProt P0AGE0). Nature of the test: E. coli SSB displacement from DNA, counter-screen for HCV NS3 helicase inhibitor project, biochemical, fluorescence polarization, NIH Clinical Collection (AID 743271; in the data active means inhibition above about 28%). The note with it: stronger effect = higher value, concentration not given here. (In general: A counterscreen serves to expose hits that act by an unwanted route or on another target.)

Test [9] in a line: fluorescence interference in NS3h assay format, artefact control for HCV NS3 helicase inhibitor project, biochemical, NIH Clinical Collection (AID 743272; call rule not given here;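 further: HCV NS3 helicase with a Cy5 labelled single stranded DNA probe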). The note with it: fluorescence interference counterscreen, stronger effect = lower value.
Test [10] can be described thus: viability rescue of complex I mutant cybrids, primary screen, cell-based, galactose medium, ATP luminescence (AID 1645843;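 active means z-score of at least 1.8 in each of two replicates, scored against plate mean and spread of sample wells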;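 further: positive z means more ATP and so rescue of galactose-driven cybrid death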). To be noted: complex I mutant cybrid cells, 72 h, stronger effect = higher value.
A further test deals with F380Y/beta4. The test can be described thus: modulators of BK channel variants, profiling panel, selectivity assay, cell-based, U2OS BacMam, thallium flux, beta subunits (AID 1259406).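 Further: initial slope of Thallos dye fluorescence rise after thallium is added; log ratio against the mean of 0.3% DMSO vehicle wells on the same plate.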 The note with it: at 30 µM.
In test [11] the target is Calcium-activated potassium channel subunit alpha-1 (Homo sapiens) + Leucine-rich repeat-containing protein 26 (Homo sapiens) (UniProt Q12791+Q2I0M4). The description is as above. To be noted: F380Y/Slo1WT/gamma1, at 30 µM.
Chain of Calcium-activated potassium channel subunit alpha-1 (Homo sapiens) + Leucine-rich repeat-containing protein 26 (Homo sapiens) (Q2I0M4 whole entry, looked up, one chain of several): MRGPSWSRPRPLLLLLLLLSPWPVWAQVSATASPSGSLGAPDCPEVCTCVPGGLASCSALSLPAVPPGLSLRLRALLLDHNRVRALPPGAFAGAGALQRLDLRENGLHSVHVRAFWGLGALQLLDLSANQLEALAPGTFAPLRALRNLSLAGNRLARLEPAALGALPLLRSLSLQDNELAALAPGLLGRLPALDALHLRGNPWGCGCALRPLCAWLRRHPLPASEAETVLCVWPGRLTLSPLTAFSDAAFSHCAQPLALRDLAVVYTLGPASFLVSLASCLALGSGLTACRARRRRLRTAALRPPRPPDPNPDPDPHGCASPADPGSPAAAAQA
The test system of the next test is R275C. The test is described as above. The note with it: at 30 µM.
The subject of another test is R275C/beta1. Described as above. To be noted: at 30 µM.
In the next test the test system is R275C/beta2Delta. Described as above. The note with it: at 30 µM.
Another test relates to R275C/beta4. The test is described as above. To be noted: at 30 µM.
The next test concerns R275C/Slo1WT/beta2. The description is as above. To be noted: at 30 µM.
Test [12] in a line: LFS_MB_P medulloblastoma growth inhibition, cell-based, chromothripsis tumors, cisplatin or BGB combos (AID 1671449; in the data active means inhibition above about 80%;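 further: cells exposed for 96 hours; 0% = vehicle DMSO and 100% = killing by high DMSO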). The note with it: LFS_MB_P medulloblastoma cells.
Test [13] is described as follows: HDN33 neuroblastoma growth inhibition, cell-based, chromothripsis tumors, cisplatin or BGB combos (AID 1671450; in the data active means inhibition above about 80%;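 further: cells exposed to compound for four days; 0% = vehicle DMSO and 100% = cell killing by high DMSO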). The note with it: HDN33 neuroblastoma cells, stronger effect = higher value.
Test [14] can be described thus: HTB85 osteosarcoma cell growth inhibition, synergistic combos for chromothripsis tumors, BGB or cisplatin IC20 combos (AID 1671453; in the data active means inhibition above about 80%;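 further: cells exposed for 96 hours before readout; 0% = vehicle DMSO and 100% = high DMSO killing control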). The note with it: HTB85 osteosarcoma cells, drug combinations, stronger effect = higher value.

For the molecule `CN(C)CCOC(c1ccc(Cl)cc1)c1ccccn1` (stereo unspecified), the inhibition in test [1] is -21.2%; in test [7] it was -5% (inactive); in [8], -3.53% (inactive). The score in [2] worked out at 1.7. Further, the cytochrome c release ratio in [3] worked out at 0.83. The inhibition of aggregation in test [4] is 44.8%. Also, the glutamate uptake change in test [5] worked out at 21.1%. Moreover, the fluorescence ratio is 1.05 (inactive) in [6] and 1.03 (inactive) in test [9]. Further, the z-score in test [10] is 1.09 (inactive). Besides, the log fold change Tl+ flux was 0.0228 (inactive) in the test on F380Y/beta4; 0.0613 (inactive) in [11]; 0.0106 (inactive) in the test on R275C; -0.0266 (inactive) in the test on R275C/beta1; 0.0559 (inactive) in the test on R275C/beta2Delta; 0.0288 (inactive) in the test with R275C/beta4. In the test with R275C/Slo1WT/beta2, the log fold change Tl+ flux was -0.0144 (inactive).

In the case of `O=c1[nH]cc(F)c(=O)[nH]1`, the inhibition was 7.47% in [1]; -3.18% (inactive) in [7]; -0.48% (inactive) in test [8]; 4.15% (inactive) in [12] (at 0.5 µM, stronger effect = higher value); 0.419% in [12] (measured here: combination with BGB IC20, at 0.005 µM); -26% in test [12] (measured here: combination with BGB IC40, at 0.005 µM). Also, the inhibition in [12] (measured here: combination with BGB IC40, at 0.05 µM) is -17%; in test [12] (measured here: combination with cisplatin, at 0.5 µM, stronger effect = higher value) it was 59.2%; in test [12] (measured here: combination with cisplatin, at 5 µM, stronger effect = higher value), -27.9%; in test [13] (BGB combo, at 5 µM), 30.6%; in test [13] (at 0.5 µM), 16.5% (inactive); in test [13] (cisplatin combo, at 5 µM), 40.1%. The inhibition in [13] (measured here: with BGB IC20 combination, at 0.5 µM) is -26.4%; in test [13] (measured here: with cisplatin IC20 combination, at 0.5 µM) it was 0.453%; in test [13] (single agent, at 5 µM), 42.5%; in test [14] (at 0.5 µM) it was -17.6% (inactive); in test [14] (measured here: with BGB IC20, at 0.5 µM), -36.1%; in [14] (measured here: with BGB IC20, at 5 µM), 17.5%. Also, the inhibition in [14] (measured here: with cisplatin IC20, at 0.5 µM) was -12.5%; in test [14] (measured here: with cisplatin IC20, at 5 µM), 22.8%; in [14] (single agent, at 5 µM), 21.8%. In test [2], the score stood at 0.35. Moreover, in [3], the cytochrome c release ratio was 0.98. Moreover, in test [4], the inhibition of aggregation came to 41.6%. For the same molecule, in test [5], the glutamate uptake change is -1.19%. Besides, the fluorescence ratio in test [6] was 0.97 (inactive); in test [9], 0.92 (inactive). Further, the z-score in test [10] was 6.85 (active) and -1.25 (inactive) and 2.99 (active). Besides, the log fold change Tl+ flux with F380Y/beta4 was -0.0444 (inactive); in test [11], -0.0276 (inactive); in the test with R275C, -0.0492 (inactive); in the test on R275C/beta1, 0.0262 (inactive); in the test with R275C/beta2Delta, -0.0331 (inactive); in the test on R275C/beta4 it was -0.0876 (inactive). For the same molecule, in the test on R275C/Slo1WT/beta2, the log fold change Tl+ flux was 0.0575 (inactive).

`NCc1ccc(S(N)(=O)=O)cc1`: the inhibition in test [1] is -6.75%; in test [7], -7.73% (inactive); in [8], 1.05% (inactive). The molecule also gave a score in test [2] of 1.19. Further, the cytochrome c release ratio in test [3] amounted to 0.88. In addition, in test [4], the inhibition of aggregation stood at 81.7%. The glutamate uptake change in test [5] is -7.14%. The fluorescence ratio in test [6] and in test [9] was 1.01 (inactive) throughout. Further, in test [10], the z-score was 1.92 (inactive). Besides, the log fold change Tl+ flux in the test with F380Y/beta4 was -0.0354 (inactive); in test [11], 0.00552 (inactive); in the test with R275C, 0.00729 (inactive); with R275C/beta1 it was -0.0404 (inactive); in the test on R275C/beta2Delta it was 0.176 (active); in the test on R275C/beta4 it was -0.0166 (inactive). Besides, the log fold change Tl+ flux in the test on R275C/Slo1WT/beta2 was -0.0456 (inactive).

For the molecule `COc1cc2nc(N(C)CCCNC(=O)C3CCCO3)nc(N)c2cc1OC` (stereo unspecified), the results for the fluorescence ratio in test [6] and in [9] were 1.04 (inactive) and 1.02 (inactive), respectively. Besides, the inhibition in test [7] is -1.98% (inactive); in [8] it was -3.95% (inactive). In addition, the z-score in test [10] was -0.01 (inactive) and 0.43 (inactive). The log fold change Tl+ flux in the test with F380Y/beta4 was 0.00267 (inactive); in test [11], -0.0369 (inactive); in the test with R275C, -0.0434 (inactive); with R275C/beta1, 0.0106 (inactive); in the test with R275C/beta2Delta, -0.00473 (inactive); in the test on R275C/beta4, -0.0149 (inactive). For the same molecule, the log fold change Tl+ flux in the test on R275C/Slo1WT/beta2 was 0.00335 (inactive).

As a reminder, the inhibition is the relative decrease from the control value, in per cent.
